Compound activity deposited in PubChem by several laboratories.
NOD2 RIPK2 PPI: NOD2-RIPK2 binding disruptors in cells, primary screen, fluorescence, CHO cells, BLA complementation; Receptor-interacting serine/threonine-protein kinase 2 (Homo sapiens), O43353; CCF4 ratio; inhibition, % at 4.98 µM; 0.38% of 360,000 active; in the data active means inhibition above about 21%;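 further: 0% = vehicle only and 100% = reference blocker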
TLR4 MyD88 comp: inhibitors of TLR4-MyD88 association in cells, primary screen, cell-based, HeLa CL3-4, BLA complementation, FRET ratio; Toll-like receptor 4 (Homo sapiens) + Myeloid differentiation primary response protein …; HeLa CL3-4 TLR4/MyD88 BLA complementation; inhibition, % at 8.4 µM; 0.18% of 200,000 active; AID 861, 2007; in the data active means inhibition above about 25%;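 further: 0% = vehicle and 100% = reference inhibitor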
Neddylation inh: inhibitors of cullin neddylation, primary screen, biochemical, TR-FRET, uHTS, NAE and Ubc12. inhibition, % at 25 µM. 0.58% of 360,000 active. AID 651699, 2012; in the data active means inhibition above about 36%
Target sequence (P61081 whole entry, looked up): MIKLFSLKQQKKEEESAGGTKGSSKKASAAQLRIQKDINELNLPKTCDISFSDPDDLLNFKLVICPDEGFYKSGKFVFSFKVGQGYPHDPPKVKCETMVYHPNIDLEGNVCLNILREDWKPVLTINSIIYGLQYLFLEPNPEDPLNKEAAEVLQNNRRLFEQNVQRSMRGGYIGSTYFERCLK
Target sequence (Q13564 whole entry, looked up): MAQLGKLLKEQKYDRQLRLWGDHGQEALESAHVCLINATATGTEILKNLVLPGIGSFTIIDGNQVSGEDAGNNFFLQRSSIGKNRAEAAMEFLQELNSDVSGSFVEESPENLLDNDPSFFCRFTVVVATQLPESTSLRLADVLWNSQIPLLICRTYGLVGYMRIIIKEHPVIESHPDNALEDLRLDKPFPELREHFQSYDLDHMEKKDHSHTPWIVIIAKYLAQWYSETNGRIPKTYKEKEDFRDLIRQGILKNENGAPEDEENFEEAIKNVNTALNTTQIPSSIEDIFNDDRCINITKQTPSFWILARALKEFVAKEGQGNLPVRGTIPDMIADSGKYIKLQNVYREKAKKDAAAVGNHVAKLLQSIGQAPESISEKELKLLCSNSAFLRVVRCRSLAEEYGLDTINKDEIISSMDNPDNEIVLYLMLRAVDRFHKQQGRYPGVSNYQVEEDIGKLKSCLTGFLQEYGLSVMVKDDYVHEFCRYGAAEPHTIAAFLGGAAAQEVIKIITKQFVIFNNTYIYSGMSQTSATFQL
GC-A act: GC-A stimulated cGMP production enhancers – HEK293 GC-A cells, cGMP TR-FRET, EC30 ANP, primary screen | Atrial natriuretic peptide receptor 1 (Homo sapiens), P16066 | 0% at EC30 ANP, 100% saturating ANP | activation, % at 10 µM | 0.14% of 370,000 active; in the data active means activation above about 40%
TLR9-MyD88 inh: inhibitors of TLR9-MyD88 association in cells, primary screen, cell-based, CHO, BLA complementation, fluorescence; CCF4 FRET ratio; 0.21% of 340,000 active; inhibition, % at 4.98 µM; Toll-like receptor 9 (Homo sapiens) + Myeloid differentiation primary response protein …;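 active means inhibition above the mean over all tested compounds plus 3 SD, cut at about 21% in these data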;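 further: 0% = DMSO only wells and 100% = clavulanate BLA inhibitor control wells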
GC-B act: human GC-B receptor activators, primary screen, HEK293 GC-B cells, cGMP TR-FRET, EC30 CNP; Atrial natriuretic peptide receptor 2 (Homo sapiens), P20594; 0% at EC30 CNP, 100% saturating CNP; activation, % at 10 µM; 0.11% of 370,000 active; AID 1920062, 2024;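 active means activation at 10 µM reaching about 35% in either raw or pattern-adjusted values, limit read from the data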
Neddyl conf: blockade of NEDD8 conjugation to cullin – biochemical, TR-FRET, single concentration, confirmation. shares compounds with Neddylation inh. TR-FRET cullin neddylation biochemical assay. calls only at 25 µM. 13% of 1,800 active. AID 652217, 2013; in the data active means inhibition above about 40%;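 further: neddylation substrate is the cullin 1 ring ligase complex with SKP2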
Numbers without * were called inactive; i = inactive; · = no result shown; + = active, no number. This is a sample that favours compounds with a hit; in the whole collection about 1.2% have one here.

SMILES	NOD2 RIPK2 PPI	TLR4 MyD88 comp	Neddylation inh	GC-A act	TLR9-MyD88 inh	GC-B act	Neddyl conf
COc1ccc(NC(=O)C(c2ccc(C(F)(F)F)cc2)n2c(=O)c(-c3ccco3)nc3ccccc32)cc1 (configuration not stated)	-8	·	15	1	·	0	·
O=S1(=O)CC2c3ccc(F)cc3CN2CN1Cc1ccccc1 (configuration not stated)	·	·	·	1	·	1	·
COc1ccc(CCNc2oc(-c3ccco3)nc2C#N)cc1	5	-6	45*	-4	1	-4	+
COC(=O)c1ccc(C#Cc2ccccc2)o1	4	·	39*	1	-5	-2	i
O=C(Nc1ccccc1Br)c1ccc(OC(=S)N2CCOCC2)cc1	1	3	-11	3	1	0	·
COc1ccccc1N1CCN(C(=O)c2cc3c(C)nn(-c4ccccc4)c3s2)CC1	·	·	·	4	·	6	·
O=C(Nc1ccc2c(c1)OCO2)c1cc(-c2ccc(O)cc2)on1	-1	·	52*	3	4	1	+
CCc1c(C)c2ccc(OC(C)C(=O)NC(Cc3c[nH]c4ccc(O)cc34)C(=O)O)c(C)c2oc1=O (configuration not stated)	-28	·	46*	4	10	-12	+
O=C(CCN1C(=O)S/C(=C/c2ccccc2)C1=O)Nc1ccc(O)c(C(=O)O)c1	-6	·	44*	7	4	-6	i
O=S(=O)(c1cccs1)N1CN(Cc2cccs2)c2nc3ccccc3nc21	-8	2	41*	0	-3	0	·
COc1ccc(C(C)=O)c(OCC(=O)NCCC2=CCCCC2)c1	-4	·	-8	1	-11	-1	·
CCn1c(=O)c(C(=O)CN2c3ccccc3CC2C)c(N)n(Cc2ccccc2)c1=O (configuration not stated)	1	-14	-62	41*	-1	9	·
Cc1cc(NS(=O)(=O)c2ccc(NC(=O)/C=C/c3ccc(Br)cc3)cc2)no1	-1	·	-16	2	-9	1	·
CC1(C)Cc2nc3sc(C(=O)NCCCO)c(N)c3cc2CO1	-7	·	7	2	-3	2	·
CC(=O)Nc1ccc(Nc2nc(C)nc3c2nnn3Cc2ccccc2Cl)cc1	-2	·	·	-1	9	3	·
COc1ccc(NC(=O)c2c[nH]c(=O)n(-c3ccc(C)c(C)c3)c2=O)c(OC)c1	-15	·	64*	-2	-6	8	i
COc1cccc(/C=C/C(=O)OCC(=O)NCCC2=CCCCC2)c1OC	2	·	41*	-4	-6	3	i
O=C(O)c1ccc(-c2cccc(Cl)c2)o1	-21	-7	-2	-1	-2	-3	·
O=C(COC(=O)CSc1nnc(-c2ccc(Cl)cc2)o1)Nc1cc(Cl)ccc1Cl	-1	·	0	32	2	-1	·
CCCc1nnc(NC(=O)c2nc(S(=O)(=O)Cc3cccc(C)c3)ncc2Cl)s1	20	·	13	15	1	9	·
CCOc1cc(N2CCOCC2)c(OCC)cc1NC(=O)COC(=O)c1cc(C)cc(C)c1	-6	14	5	20	1	28	·
CCOC(=O)c1cc2c(=O)n3ccccc3nc2n(C(C)C)c1=NC(=O)c1ccncc1	0	-3	67*	6	-7	3	+
COc1ccc(C2NC(=O)c3ccccc3O2)c(OC)c1OC (configuration not stated)	6	-9	45*	0	2	3	i
CC(Oc1ccccc1)C(=O)Nc1cccc(-c2nc3ccccc3[nH]2)c1 (configuration not stated)	1	14	39*	11	0	12	i
CC(=O)C1=C(C)N(Cc2ccc(F)cc2)C(=S)NC1c1ccc(Cl)cc1 (configuration not stated)	·	·	·	-12	·	-12	·
SMILES	NOD2 RIPK2 PPI	TLR4 MyD88 comp	Neddylation inh	GC-A act	TLR9-MyD88 inh	GC-B act	Neddyl conf
COC(=O)[C@]12C[C@H](CC(=O)N3CCSCC3)C(=O)N(Cc3ccc4c(c3)OCO4)C1=C[C@H](C(C)C)O[C@@H]2C1CC1	·	·	·	-11	·	-16	·
O=S(=O)(CC1NCc2ccccc21)NCCc1ccccc1 (configuration not stated)	·	·	·	-3	·	0	·
Cc1ccc(C(=O)NCC(c2ccc(F)cc2)N2CCOCC2)cc1 (configuration not stated)	-21	·	3	-6	-2	-8	·
CC(C)(C)NC(=O)C(c1ccccc1F)n1c(=O)c(-c2ccccc2)nc2ccccc21 (configuration not stated)	12	·	-197	-6	·	-2	·
CNC(=O)COC(=O)c1ccc(-c2nc3ccccc3s2)s1	-15	1	40*	3	-9	-6	i
COc1ccccc1-c1nnc(-c2ccc(C)cc2)o1	2	·	17	3	-4	-3	·
COCCn1c(C)cc(/C=C(\C#N)C(=O)OCC(=O)Nc2ccc(S(N)(=O)=O)cc2)c1C	2	·	40*	-1	-10	-5	+
CC(=O)Nc1nc(CC(C)C)cc(-c2ccco2)c1C#N	2	-5	45*	6	3	5	i
COc1ccc(OC)c(CC(=O)Nc2ccc3c(c2)c(=O)n(C)n3Cc2cccc(C(F)(F)F)c2)c1	6	·	·	2	·	3	·
Cc1[nH]nc(-c2ccc(O)cc2O)c1-c1ccc(Cl)cc1	-16	2	17	70*	-5	-8	·
Cc1ccc(C(C(=O)NCC2CCCO2)N(C(=O)c2snc(C(N)=O)c2N)c2ccc3c(c2)OCCO3)cc1 (configuration not stated)	13	·	18	-2	0	1	·
CN(C)c1cccc(C(=O)OCC(=O)N2CCc3ccccc3C2)c1	-3	16	42*	0	-3	-6	i
O=C1C2C3C=CC(CC3)C2C(=O)N1c1ccccc1 (configuration not stated)	-1	·	-3	8	7	5	·
Cc1cc(C(=O)CN2C(=O)NC3(CCCCC3C)C2=O)c(C)n1Cc1cccs1 (configuration not stated)	-11	-18	4	3	-6	6	·
O=[n+]1cc(-c2cc3ccccc3o2)n([O-])c2c1CCCC2	3	·	44*	0	-3	-1	i
COc1ccc(/C=N/NC(=O)c2cccs2)c2ccccc12	3	·	46*	-3	3	3	i
Cc1cc(C)c(C)c(S(=O)(=O)N2CCC(C(=O)NNC(=O)c3ccccc3O)CC2)c1C	-3	·	52*	6	-7	5	·
CCOC(=O)c1nc(C)sc1-c1ccnn1S(=O)(=O)c1cccc(Cl)c1	6	·	76*	3	3	3	i
